Experimental data published in PubChem BioAssay (Tox21).
Results filed as inconclusive are left out. Activity calls are given as the source filed them. Unless noted, calls come from the whole dose curve; as a rule, active = well fitted curve in the direction sought with a large enough effect in the repeat runs; inconclusive = weak or mixed curves; inactive = no such curve, though single readings can be large; an effect the other way counts as inactive or inconclusive.

Assays:
[1] = qHTS assay to identify small molecule antagonists of the constitutive androstane receptor (CAR) signaling pathway - cell viability counter screen (AID 1224837); note: nearly all actives have a fitted effect of over 45% in size; note: potency is the fitted concentration of half-maximal effect
In short: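 Cells are seeded, rested 4 hr at 37 C/5% CO2, dosed with compound (15-point series) and 50 nM CITCO, incubated a further 23 hr, and then CellTiter-Fluor reagent is added before fluorescence is read. The line is HepG2 with stable hCAR and CYP2B6-2.2kb.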

[2] = target: Nuclear receptor subfamily 1 group I member 3 (Homo sapiens) (UniProt Q14994); experiment: qHTS assay to identify small molecule antagonists of the constitutive androstane receptor (CAR) signaling pathway (AID 1224838);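 note: HepG2 cells stably expressing hCAR with CYP2B6 luciferase reporter stimulated by CITCO; nearly all actives have a fitted effect of over 40% in size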
Sequence of Nuclear receptor subfamily 1 group I member 3 (Homo sapiens) (Q14994 whole entry, looked up): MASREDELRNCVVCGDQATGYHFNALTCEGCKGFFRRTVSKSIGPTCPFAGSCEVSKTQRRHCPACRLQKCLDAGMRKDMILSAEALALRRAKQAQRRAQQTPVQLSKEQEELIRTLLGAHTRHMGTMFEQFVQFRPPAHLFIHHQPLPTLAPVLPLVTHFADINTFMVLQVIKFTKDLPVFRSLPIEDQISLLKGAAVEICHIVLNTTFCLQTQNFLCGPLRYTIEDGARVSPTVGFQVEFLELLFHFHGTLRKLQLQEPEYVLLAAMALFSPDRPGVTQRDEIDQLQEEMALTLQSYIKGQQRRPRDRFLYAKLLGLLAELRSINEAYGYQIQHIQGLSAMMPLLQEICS
In short: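 Luminescence from a CYP2B6-2.2kb promoter reporter in hCAR-expressing HepG2 cells reflects CAR signaling. Cells received compounds at 15 concentrations and 50 nM CITCO (final), then incubated 24 h at 37 C/5% CO2.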

[3] = target: Nuclear receptor subfamily 1 group I member 3 (Homo sapiens) (UniProt Q14994); experiment: qHTS assay to identify small molecule agonists of the constitutive androstane receptor (CAR) signaling pathway (AID 1224839); note: nearly all actives have a fitted effect of over 15% in size; note: potency is the fitted concentration of half-maximal effect
In short: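 A 15-concentration quantitative screen uses HepG2 cells co-transfected stably with human CAR and CYP2B6-2.2kb reporter. Treatment lasts 24 h with 0.75 uM PK11195 final present; ONE-Glo luminescence is the signal.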

[4] = qHTS assay to identify small molecule antagonists of the estrogen related receptor signaling pathway with the pleiotropic PPARgamma coactivator (PGC) from Tox21 10K library - cell viability counter screen (AID 1224840; active = well fitted cell-killing curve with a large enough effect in the repeat runs, not every such curve was filed as active; note: nearly all actives have a fitted effect of over 40% in size)
In short: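 Cell viability is measured by CellTiter-Fluor fluorescence in PGC/ERR cells that receive compounds after a 6-hour attachment period and are then incubated 17.5 hours at 37 C.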

[5] = qHTS assay to identify small molecule agonists of the hypoxia (HIF-1) signaling pathway - cell viability counter screen (AID 1224844; calls by dose curve; note: nearly all actives have a fitted effect of over 50% in size)
In short: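 Viability counter screen: HRE-bla ME-180 cells plated 5 hrs before compound addition, treated 17 hrs at 37C and 5% CO2, then CellTiter-Glo added after the FRET reporter read; luminescence after 30 min.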

[6] = qHTS assay to identify small molecule agonists of the hypoxia (HIF-1) signaling pathway (AID 1224846; active = well fitted activation curve with a large enough effect in the signal ratio in the repeat runs, not every such curve was filed as active; the % refers to the signal ratio)
In short: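 Agonist mode reporter screen. ME-180 cells stably expressing bla under HRE control received test compounds in DMSO for 17 hrs (37C, 5% CO2), and beta-lactamase activity was then detected with the CCF4-AM FRET substrate.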

[7] = qHTS RealTime-Glo MT Cell Viability Assay in HepG2 cells - 24 hour (AID 1224867); note: nearly all actives have a fitted effect of over 50% in size
In short: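 Cells + NanoLuc/prosubstrate dispensed (600 cells/well) → 5 h at 37 C/5% CO2 → compounds in DMSO transferred → 40 h incubation at 37 C, luminescence read at 0, 8, 16, 24, 32, 40 h.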

[8] = qHTS RealTime-Glo MT Cell Viability Assay in HEK293 cells - 32 hour (AID 1224868); note: top concentration of the series differs between compounds; nearly all actives have a fitted effect of over 50% in size
In short: (§1)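 Tox21 10K qHTS, HEK293, 600 cells/well, RealTime-Glo reagent co-dispensed with cells; 5 h preincubation, compound by pintool, 37 C, luminescence at 0–40 h.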

[9] = A CellTox Green Cytotoxicity Assay to monitor cytotoxicity in HEK293 cells - 0 hour (AID 1224869); note: nearly all actives have a fitted effect of over 50% in size
In short: (§2)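 Dead-cell fluorescence measured kinetically: asymmetric cyanine dye, HEK293, 600 cells/well, 5 h settle, 23 nL cpd/DMSO, 37 C, reads 0–40 h every 8 h.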

[10] = qHTS RealTime-Glo MT Cell Viability Assay in HepG2 cells - 40 hour (AID 1224870); note: nearly all actives have a fitted effect of over 50% in size
In short: (§3)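 Real-time viability: cells seeded at 600 per well together with NanoLuc and cell-permeant prosubstrate, compounds added after 5 h incubation. Luminescence tracked at 0, 8, 16, 24, 32 and 40 h of exposure.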

[11] = A CellTox Green Cytotoxicity Assay to monitor cytotoxicity in HEK293 cells - 40 hour (AID 1224871); note: nearly all actives have a fitted effect of over 45% in size
In short: as §2

[12] = qHTS RealTime-Glo MT Cell Viability Assay in HEK293 cells - 16 hour (AID 1224872)
In short: as §1

[13] = qHTS RealTime-Glo MT Cell Viability Assay in HepG2 cells - 8 hour (AID 1224873); note: nearly all actives have a fitted effect of over 55% in size
In short: as §3

[14] = qHTS assay to identify small molecule agonists of H2AX (AID 1224845; active = well fitted activation curve with a large enough effect in the signal ratio in the repeat runs, not every such curve was filed as active; the % refers to the signal ratio)
In short: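 Phospho-H2AX Ser139 measured by HTRF (ex 320 nm; em 665 and 620 nm) after 24 hr antibody incubation. Compounds, 15 concentrations, 0.76% DMSO, were applied to CHO-K1 cells for 3hr at 37C before lysis.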

[15] = qHTS assay to identify small molecule agonists of H2AX - cell viability counter screen (AID 1224847; calls by dose curve; note: top concentration of the series differs between compounds; nearly all actives have a fitted effect of over 30% in size)
In short: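 We seed wild-type CHO-K1 cells overnight, treat them for 3 hr at 37C with compounds in 15-concentration series, and quantify remaining viability by CellTiter-Glo luminescence.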

[16] = qHTS assay to identify small molecule antagonists of the estrogen related receptor signaling pathway with the pleiotropic PPARgamma coactivator (PGC) from Tox21 10K library (AID 1224841; call rule not given here)
In short: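 Cells stably carrying the PGC/ERR reporter, seeded at 2,000 per well, received pin-transferred compounds 6 h post-plating. Exposure lasted 18 h at 37 C. Signal: One-Glo luminescence.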

[17] = qHTS assay to identify small molecule agonists of the estrogen related receptor signaling pathway with the pleiotropic PPARgamma coactivator (PGC) from Tox21 10K library (AID 1224842); note: nearly all actives have a fitted effect of over 15% in size
In short: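 Luminescence from One-Glo (30 min, room temperature) measured after PGC/ERR cells had 18 h at 37 C with pinned compound (23 nL in DMSO). Cells had been seeded at 2,000 per well and pre-incubated 6 h.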

[18] = target: Thyrotropin receptor (Homo sapiens) (UniProt P16473); experiment: qHTS assay to identify small molecule agonists of the thyroid stimulating hormone receptor (TSHR) signaling pathway (AID 1224843; calls by dose curve; note: nearly all actives have a fitted effect of over 45% in size)
Sequence of Thyrotropin receptor (Homo sapiens) (P16473 whole entry, looked up): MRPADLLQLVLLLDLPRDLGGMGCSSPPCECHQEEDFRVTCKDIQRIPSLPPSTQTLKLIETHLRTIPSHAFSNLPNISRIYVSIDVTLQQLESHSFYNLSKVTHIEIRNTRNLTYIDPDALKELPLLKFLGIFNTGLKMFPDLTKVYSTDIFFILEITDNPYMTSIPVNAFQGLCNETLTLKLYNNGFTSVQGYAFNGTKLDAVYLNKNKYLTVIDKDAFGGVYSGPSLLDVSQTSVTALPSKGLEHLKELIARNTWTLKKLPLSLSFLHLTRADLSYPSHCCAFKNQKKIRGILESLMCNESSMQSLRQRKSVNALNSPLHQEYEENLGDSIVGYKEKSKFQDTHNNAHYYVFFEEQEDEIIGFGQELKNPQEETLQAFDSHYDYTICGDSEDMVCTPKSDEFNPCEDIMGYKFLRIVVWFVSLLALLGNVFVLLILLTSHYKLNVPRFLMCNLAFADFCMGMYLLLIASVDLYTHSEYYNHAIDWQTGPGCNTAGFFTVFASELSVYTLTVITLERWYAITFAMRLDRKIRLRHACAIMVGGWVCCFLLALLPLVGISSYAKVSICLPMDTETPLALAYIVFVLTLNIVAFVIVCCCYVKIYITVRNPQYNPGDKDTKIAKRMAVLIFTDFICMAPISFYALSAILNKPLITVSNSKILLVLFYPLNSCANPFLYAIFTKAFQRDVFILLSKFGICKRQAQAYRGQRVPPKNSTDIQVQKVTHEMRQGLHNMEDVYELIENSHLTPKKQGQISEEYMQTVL
In short: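 A cell-based cAMP HTRF format was run in TSHR-transfected HEK293 cells, 800 per well. Treatment: 30 min, room temperature. Detection: 1 h with labelled cAMP and anti-cAMP cryptate. Concentration-response over 15 points, three replicates.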

[19] = qHTS assay to identify small molecule antagonists of the estrogen related receptor (ERR) signaling pathway from Tox21 library (AID 1224848); note: nearly all actives have a fitted effect of over 50% in size
In short: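 ERR cell line, 2,000 cells/well. 6 h settle, then compound (DMSO) added; 18 h at 37 C; ONE-Glo luminescence after 30 min RT.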

[20] = qHTS assay to identify small molecule agonists of the estrogen related receptor (ERR) signaling pathway from Tox21 library (AID 1224849; calls by dose curve; note: nearly all actives have a fitted effect of over 15% in size); conditions: ERR reporter cell line, ONE-Glo luciferase, 18 h; at 92.4 µM (top of the series) unless noted
In short: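 Quantitative HTS in agonist format: NTP ERR cell line, compounds transferred in DMSO after 6 h plating, 18 h incubation at 37 C, ONE-Glo luminescence endpoint.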
% is set by controls: 0 for no effect and ±100 for the full control effect.

Cc1ccc(C(C)c2ccc(C)c(C)c2)cc1C
inactive: Potency [1] | Potency [2] | Potency [3] | Potency [4] | Potency [5] | outcome [6] | Potency [7] | Potency [8] | Potency [9] | Potency [10] | Potency [11] | Potency [12] | Potency [13]

O=C(NS(=O)(=O)/C=C/c1cccs1)c1ccc(F)cc1Br
inactive: Potency [1] | Potency [2] | Potency [3] | Potency [4] | Potency [5] | Potency [14] | outcome [6] | Potency [15] | Potency [7] | Potency [9] | Potency [10] | Potency [11] | Potency [12] | Potency [13]

CC(C(=O)O)c1ccc(C(=O)c2ccccc2)s1 (stereo unspecified)
active: Potency [3] 16.8 µM
inactive: Potency [1] | Potency [2] | Potency [4] | Potency [5] | Potency [15] | Potency [7] | Potency [8] | Potency [9] | Potency [10] | Potency [11] | Potency [12] | Potency [13]

CCN(CC)C(C)=O
inactive: Potency [1] | Potency [2] | Potency [3] | Potency [16] | Potency [17] | Potency [18] | Potency [5] | Potency [14] | outcome [6] | Potency [15] | Potency [19] | activity change, positive = activation [20] 2.9% | Potency [7] | Potency [8] | Potency [9] | Potency [10] | Potency [11] | Potency [12] | Potency [13]

CNS(=O)(=O)Cc1ccc2[nH]cc(CCN(C)C)c2c1
inactive: Potency [1] | Potency [2] | Potency [3] | Potency [4] | Potency [5] | Potency [14] | outcome [6] | Potency [15] | Potency [7] | Potency [8] | Potency [9] | Potency [10] | Potency [11] | Potency [12] | Potency [13]

O=S1(=O)c2cccc3cccc(c23)N1CCCN1CCN(c2ccc(F)cc2)CC1
inactive: Potency [1] | Potency [2] | Potency [16] | Potency [17] | Potency [18] | Potency [5] | Potency [14] | Potency [15] | activity change, positive = activation [20] -30.2% [at 42.5 µM] | Potency [7] | Potency [8] | Potency [9] | Potency [10] | Potency [11] | Potency [12] | Potency [13]
active: Potency [3] 26.6 µM

CCCCCC/C=C/C=O
inactive: Potency [1] | Potency [2] | Potency [3] | Potency [16] | Potency [17] | Potency [5] | Potency [14] | outcome [6] | Potency [15] | Potency [19] | activity change, positive = activation [20] 2.49% | Potency [7] | Potency [8] | Potency [9] | Potency [10] | Potency [11] | Potency [13]

C=C(C)C(=O)OCCN(C)C
inactive: Potency [1] | Potency [2] | Potency [3] | Potency [4] | Potency [5] | Potency [14] | outcome [6] | Potency [7] | Potency [8] | Potency [9] | Potency [10] | Potency [11] | Potency [12] | Potency [13]

FC(F)(F)C(F)(F)C(F)(F)C(F)(F)C(F)(F)C(F)(F)CCI
inactive: Potency [1] | Potency [2] | Potency [3] | Potency [18] | Potency [5] | Potency [14] | outcome [6] | Potency [15] | Potency [7] | Potency [8] | Potency [9] | Potency [10] | Potency [11] | Potency [12] | Potency [13]

NCc1ccccc1
inactive: Potency [1] | Potency [2] | Potency [3] | Potency [16] | Potency [17] | Potency [18] | Potency [5] | outcome [6] | Potency [15] | Potency [19] | Potency [7] | Potency [8] | Potency [9] | Potency [10] | Potency [11] | Potency [12] | Potency [13]

O=C1CCCCCO1
inactive: Potency [1] | Potency [2] | Potency [3] | Potency [18] | Potency [5] | Potency [14] | outcome [6] | Potency [15] | Potency [7] | Potency [8] | Potency [9] | Potency [10] | Potency [11] | Potency [12] | Potency [13]

NC(N)=N/N=C/c1c(Cl)cccc1Cl
inactive: Potency [2] | Potency [3] | Potency [16] | Potency [17] | Potency [5] | Potency [14] | Potency [15] | Potency [19] | activity change, positive = activation [20] -17.6% [at 42.5 µM] | Potency [7] | Potency [8] | Potency [9] | Potency [10] | Potency [11] | Potency [12] | Potency [13]
active: Potency [1] 23.7 µM

O=C(C(=O)c1ccc(Br)cc1)c1ccc(Br)cc1
inactive: activity change, negative = cytotoxicity [1] -2.27% [at 19 µM] | activity, negative = inhibition [2] 0.195% [at 19 µM] | activation [3] 2.8% [at 19 µM] | activation [17] 2.38% [at 19 µM] | activation [18] 3.26% [at 19 µM] | activity change, negative = cytotoxicity [5] -11.6% [at 15.8 µM] | activation [6] -1.03% [at 15.8 µM] | activity change, negative = cytotoxicity [15] 0.693% [at 31.6 µM] | activity, negative = inhibition [19] -0.511% [at 19 µM] | activity change, positive = activation [20] 0.063% [at 19 µM] | activity change, negative = cytotoxicity [7] -0.799% [at 15.8 µM] | activity change, negative = cytotoxic [8] 3.98% [at 15.8 µM] | cytotoxicity [9] 1.99% [at 15.8 µM] | activity change, negative = cytotoxic [10] 6.88% [at 15.8 µM] | cytotoxicity increase [11] 0.336% [at 15.8 µM] | activity change, negative = cytotoxicity [12] 5.77% [at 15.8 µM] | viability change, negative = cytotoxic [13] -3.19% [at 15.8 µM]

CC(CN)CCCN (stereo unspecified)
inactive: Potency [1] | Potency [2] | Potency [3] | Potency [16] | Potency [17] | Potency [18] | Potency [5] | Potency [14] | outcome [6] | Potency [19] | activity change, positive = activation [20] -0.964% | Potency [7] | Potency [8] | Potency [9] | Potency [10] | Potency [11] | Potency [12] | Potency [13]
